KB-3-1 tox: qHTS assay for MDR1-selective chemotherapeutics: Primary screen using the parental adenocarcinoma cell KB-3-1. KB-3-1 viability, CellTiter-Glo ATP luminescence, 72 h. Potency, µM (highest dose often 46.1 µM), hits mostly cytotoxic. 400,000 compounds, 1.4% hits; also: nearly all actives have a fitted effect of over 60% in size
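KB-3-1 cells, DMEM (no phenol red) + 10% FBS; compound by pin transfer, 72 h, 37 °C. Readout: CellTiter-Glo luminescence after 10 min. Data normalized, curve-fitted.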
MCF10A rereplic: A quantitative high throughput screen for small molecules that induce DNA re-replication in MCF 10a normal breast cells; 350,000 compounds, 2.9% hits; AID 624296, 2012; Potency, µM (doses to about 46.1 µM), usual class: activators; MCF 10A DNA re-replication, Hoechst nuclear intensity, 48 h; also: nearly all actives have a fitted effect of over 50% in size
KB-V1 cytotox: qHTS assay for MDR1-selective chemotherapeutics: Primary screen using the drug-selected MDR subline cells KB-V1; KB-V1 MDR cells viability, CellTiter-Glo, 72 h; Potency, µM (doses to about 46.1 µM), most hits filed as cytotoxic; 400,000 compounds, 3.4% hits; AID 1347076, 2019; also: nearly all actives have a fitted effect of over 60% in size
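Cytotoxicity via CellTiter-Glo luminescence after 72 h compound exposure at 37 degrees C. Cells: drug-selected KB-V1 line, DMEM phenol-red free plus 10% FBS. Compounds tested at multiple concentrations; normalized data fitted to concentration-effect curves.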
SW480 rereplic: A quantitative high throughput screen for small molecules that induce DNA re-replication in SW480 colon adenocarcinoma cells. SW480 DNA re-replication, Hoechst DNA content imaging, 48 h. Potency, µM (series often up to 46.1 µM), most hits filed as activators. 340,000 compounds, 1.8% hits. AID 624297, 2012; also: nearly all actives have a fitted effect of over 55% in size
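Readout is total intensity of Hoechst-stained nuclei, excited at 405 nm and collected at 500-530 nm. Compound treatment lasted 48 hr at 37 C in 5% CO2 before staining.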
ELG1 repair inh: qHTS screen for small molecules that inhibit ELG1-dependent DNA repair in human embryonic kidney (HEK293T) cells expressing luciferase-tagged ELG1; 330,000 compounds, 2.3% hits; HEK293T ELG1-luciferase reporter, luminescence, 16 h; DNA damage induced by 5-fluorouridine; AID 504467, 2011; Potency, µM (highest dose often 46.1 µM), actives largely listed as inhibitors; also: nearly all actives have a fitted effect of over 55% in size
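DMSO vehicle served as the neutral condition. Each well held 2,000 cells given 5-fluorouridine plus compound; after 16 hr at 37 °C/5% CO2, ONE-Glo was added and luciferase measured 30 min later.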
A number is an active result; – = inactive; ? = inconclusive; · = not tested or not shown; ! = a repeat was not active; [ ] = another dose, or the depositor's remark. This is a sample that favours compounds with a hit; in the whole collection about 8.1% have one here. Calls follow the shape of the dose curve; as a rule, active = well fitted curve in the direction sought with a large enough effect; inconclusive = small, poorly fitted or top-dose-only effect, or another doubt; inactive = no such curve, though single readings can be large; an effect the other way counts as inactive or inconclusive.

SMILES | KB-3-1 tox | MCF10A rereplic | KB-V1 cytotox | SW480 rereplic | ELG1 repair inh
COc1ccc(CNC(=O)c2cc(-c3cccs3)nc3ccccc23)c(OC)c1 | – | · | – | · | ·
COc1ccc(S(=O)(=O)N(CC(=O)O)c2ccccn2)cc1 | – | – | – | – | –
Cc1cccc(C)c1NC(=O)C(Cl)=C(Cl)Cl | 18.4µM | – | ? | ? | –
COc1cc(CN(C(=S)NCC(=O)NC2CCCC2)C2CCCC2)cc(OC)c1OC | – | – | 13µM | ? | ?
COC(=O)c1cccc(S(=O)(=O)N2CCC(NC(=O)NC34CC5CC(CC(C5)C3)C4)CC2)c1 | – | – | 11.6µM | – | ?
CCSc1nnc(-c2ccc(Cl)cc2)c2ccccc12 | – | – | – | – | –
Cc1cc(Nc2ccccc2)n2nc(C)c(-c3ccccc3)c2n1 | – | – | ? | ? | –
COc1ccc(NC(=O)/C(=C\c2cc(OC)c(OC)cc2[N+](=O)[O-])NC(=O)c2ccccc2)cc1 | – | – | – | – | –
O=C(NCC(=O)N1CCCCCCC1)c1cccc([N+](=O)[O-])c1 | – | – | 20.6µM | – | –
COc1ccc(-c2nnc(SCC(=O)Nc3c(Cl)cc(Cl)cc3C(=O)O)o2)cc1 | – | – | – | – | –
N#Cc1cccc(C(Br)S(=O)(=O)c2ccccc2)c1 (stereo not drawn) | – | · | – | · | ·
COCc1cc(C)nc2sc(C(=O)Nc3ccccc3F)c(N)c12 | ? | 6.5µM | – | 12µM | –
C=CCc1cccc(/C=N/NC(=O)CNc2cccc3ccccc23)c1O | ? | ? | – | ? | –
CC(C)c1nnc(-c2ccc(Cl)cc2)c(N(C)C)n1 | – | – | 20.6µM | – | –
Cc1cc(C)c2sc(NC(=O)c3ccc(S(=O)(=O)N4CCOCC4)cc3)nc2c1 | – | · | – | · | ·
O=[N+]([O-])c1ccccc1OCCCn1cnc2ccccc21 | – | – | 7.31µM | – | ?
C=CCn1c(SCc2ccc(C(=O)Nc3nccs3)cc2)nnc1-c1ccc(C)c(Cl)c1 | ? | 10µM | 5.2µM | ? | ?
O=C(NCc1ccco1)c1ccc2sc([C@H]3C[C@H](O)[C@@H](CO)O3)nc2c1 | – | · | – | · | ·
COC(=O)[C@@]1(C(C)C)N=C(c2cc(OC)c(OC)c(OC)c2)[C@]2(O1)C(=O)N(C)c1ccc(Cl)cc12 | – | · | – | · | ·
Cn1cc(C(=O)N/N=C/c2ccc(Br)c([N+](=O)[O-])c2)c2ccccc21 | 16.4µM | – | – | ? | ?
CCOc1c(Nc2ccccc2O)c(=O)c1=O | – | – | – | – | –
O=C1c2ccccc2-c2cccc(NS(=O)(=O)c3ccc(C(F)(F)F)cc3)c21 | ? | – | 23.1µM | – | –
CSc1ccc(Cl)c(C(=O)Nc2ccc(Cl)cn2)c1 | 23.1µM | 20.6µM | – | 20.6µM | –
COc1ccc(OC)c(S(=O)(=O)N2CCC(C(=O)Nc3cccc(C)c3)CC2)c1 | – | – | ? | – | 20.6µM
Cc1ccc(CNCC(O)(c2ccccc2)c2ccc(F)cc2)cc1 (stereo not drawn) | – | – | 18.4µM | – | –
SMILES | KB-3-1 tox | MCF10A rereplic | KB-V1 cytotox | SW480 rereplic | ELG1 repair inh
CCOC(=O)c1cc(C)sc1NC(=O)CSC1=NCCS1 | – | 20.6µM | – | ? | –
C[C@H](NC(=O)c1[nH]cnc1C(=O)Nc1ccccc1F)c1ccccc1 | ? | · | 18.4µM | · | ·
CC(C(=O)NCc1ccccc1)n1cc([N+](=O)[O-])cn1 (stereo not drawn) | – | – | – | – | –
CC(C)Sc1nc(SCC(=O)NCc2ccco2)c2c3c(sc2n1)COC(C)(C)C3 | ? | ? | – | – | 2.3µM
CN1C2CCC1/C(=C\c1ccccc1F)C(=O)/C2=C/c1ccccc1F | ? | ? | 13µM | – | –
COc1cccc(C(c2nnnn2C2CCCC2)N2CCN(C/C=C/c3ccccc3)CC2)c1OC (stereo not drawn) | – | · | ? | · | ·
Cc1ccc(-n2nc3ccc(N)cc3n2)cc1 | – | ? | – | 16.4µM | ?
O=C(CCN1CCc2ccccc2C1)c1ccc2c(c1)OCCO2 | ? | ? | ? | 16.4µM | –
COc1ccc(C(=O)Nc2ccc(Oc3ncnc4sc(-c5ccccc5)cc34)cc2)cc1OC | – | 3.3µM | – | · | –
CCOCCCn1c(=N)c(C(=O)NCc2cccnc2)cc2c(=O)n3cc(C)ccc3nc21 | – | · | – | · | ·
CCOC(=O)Cn1c(=O)n(C2CCCCC2)c2nc(-c3c(F)cccc3Cl)nc(C(N)=O)c21 | ? | · | 18µM | · | ·
CC1C(=O)N(Cc2cccc(F)c2)c2ccccc2N1C(=O)c1ccccc1 (stereo not drawn) | – | ? | – | – | 23.1µM
CC1(c2nc3ccccc3cc2C#N)OCCO1 | – | · | – | · | ·
CN(c1ccc(C(=O)COC(=O)C2CC2)cc1)S(C)(=O)=O | – | – | – | – | ?
Cc1cccc(NC(=O)CSc2nsc(SCC(=O)Nc3cccc(C)c3)c2C#N)c1 | – | – | – | – | 8.2µM
COc1cccc(-c2cc3nc(-c4ccccc4)cc(=O)n3[nH]2)c1 | 5.8µM | ? | 4.6µM | – | ?
O=C1CN(C(=O)c2ccc(Br)o2)C(c2ccccc2)c2cc(F)ccc2N1 (stereo not drawn) | – | – | – | – | 18µM
Nc1[nH]c(C(=O)c2ccc(Br)cc2)c(-c2ccc(Br)cc2)c1C(=O)NCCc1c[nH]c2ccccc12 | ? | · | 21µM | · | ·
CCc1ccc(C(=O)Cn2ccsc2=N)cc1 | ? | – | 18µM | – | ?
O=C(COC(=O)Cc1c(F)cccc1Cl)NC1CCS(=O)(=O)C1 (stereo not drawn) | – | – | – | – | –
Cc1cc(C)cc(-n2c(C)cc(/C=N/NC(=O)c3ccncc3)c2C)c1 | – | – | – | –[1.84 µM] | –
COc1ccc(CCN(C)C(=O)c2cc(S(=O)(=O)NCc3ccccc3)ccc2C)cc1OC | ? | ? | ? | ? | 8.2µM
NNC(=O)/C(=C\c1ccco1)NC(=O)c1ccco1 | – | 21µM | – | ? | ?
N#Cc1ccccc1/C=N/Nc1nc(-c2ccccc2)c2cc(Cl)ccc2n1 | – | – | ? | – | –
N#CC(C#N)=Cc1cc2ccccc2nc1N1CCOCC1 | ? | ? | – | – | –
CC(=O)N1c2ccc(S(=O)(=O)NCCC(=O)NCc3ccc(Cl)cc3)cc2CC1C (stereo not drawn) | – | – | – | – | ?
